Records with an inconclusive call do not appear. Activity calls are given as the source filed them. Calls come from the whole dose curve; as a rule, active = well fitted cell-killing curve with a large enough effect; inconclusive = small, poorly fitted or top-dose-only effect, or effect the other way; inactive = flat fitted curve, though single readings scatter.
Assays:
Experiment in all cases: Primary qHTS to identify gynecologic anti-cancer compounds using libraries of approved drugs and bioactive compounds (AID 1345084); note: nearly all actives have a fitted effect of over 55% in size
C33A = conditions: Gynecologic cancer cell panel viability, ATPlite luminescence, 48 h; series mostly up to 57.5 µM
In short: (§1)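 Cells, 1,000 per well, plated 16 h, then exposed 48 h at 37 C to compounds. Viability by ATPlite luminescence after 15 min at room temperature.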

CAOV3 = conditions: Gynecologic cancer cell panel viability, ATPlite luminescence, 48 h; series mostly up to 57.5 µM
In short: as §1

CASKI = conditions: Gynecologic cancer cell panel viability, ATPlite luminescence, 48 h; series mostly up to 57.5 µM
In short: as §1

Es-2 = conditions: Gynecologic cancer cell panel viability, ATPlite luminescence, 48 h; series mostly up to 57.5 µM
In short: as §1

HeLa = conditions: Gynecologic cancer cell panel viability, ATPlite luminescence, 48 h; series mostly up to 57.5 µM
In short: as §1

Hek293T = conditions: Gynecologic cancer cell panel viability, ATPlite luminescence, 48 h, control line for the selectivity index; series mostly up to 57.5 µM
In short: as §1

Measured: Potency

CC1(C)CC[C@]2(C(=O)O[C@@H]3O[C@H](CO)[C@@H](O)[C@H](O)[C@H]3O)CC[C@]3(C)C(=CCC4[C@@]5(C)C[C@@H](O)[C@H](O)[C@](C)(C(=O)O)C5CC[C@]43C)C2C1O (some centres undefined)
inactive: all assays above

O=C(NCc1ccc(F)cc1)C(=O)c1c[nH]c2ccccc12
inactive: all assays above

CC1(C)CC2=C3C=CC4C5(C)CCC(O)C(C)(C)C5CCC4(C)C3(C)CCC2(C)C(O)C1 (centres undefined)
inactive: all assays above

COC(=O)C1=C2Nc3ccccc3C23CCN2CCCC(C(C)O)(C1)C23 (centres undefined)
inactive: all assays above

O=C(O)C(O[C@@H]1O[C@H](CO[C@@H]2O[C@H](CO)[C@@H](O)[C@H](O)[C@H]2O)[C@@H](O)[C@H](O)[C@H]1O)c1ccccc1 (some centres undefined)
inactive: all assays above

COc1cc(C2Oc3c(OC)cc(CCCO)cc3C2CO)ccc1O[C@H]1O[C@H](C)[C@@H](O)[C@H](O)[C@@H]1O (some centres undefined)
inactive: all assays above

CC(=O)O[C@@H]1[C@@H](O)[C@H](O[C@H]2CC[C@]34C[C@]35CC[C@]3(C)[C@@H]([C@@]6(C)CC[C@@H](C(C)(C)O)O6)[C@@H](O)C[C@@]3(C)[C@@H]5C[C@H](O[C@@H]3O[C@H](CO)[C@@H](O)[C@H](O)[C@H]3O)[C@H]4C2(C)C)OC[C@H]1O
inactive: all assays above

CCC(C)C(=O)OC1CC(C)C=C2C=CC(C)C(CCC(O)CC(O)CC(=O)O)C21 (centres undefined)
inactive: all assays above

CC(C)c1nnc(-c2ccc(-c3ccccc3)nc2)n1-c1cccc2nonc12
inactive: all assays above

O=C(Nc1ccccc1)N1CCN(Cc2ccc3ccccc3n2)CC1
inactive: all assays above

C=CC/C=C\C/C=C\CCCCCCCc1cccc(O)c1C(=O)O
inactive: all assays above

CN1CCN(C(=O)c2ccc3cc(CCNc4ncnc5ccc(C#N)cc45)ccc3c2)CC1
inactive: all assays above

OC[C@@]1(O)CO[C@@H](OC[C@H]2O[C@@H](Oc3c[nH]c4ccccc34)[C@H](O)[C@@H](O)[C@@H]2O)[C@@H]1O
inactive: all assays above

CC(=O)OC1C[C@]2(C)C(O)CC(C)=C[C@H](OC(=O)c3ccc(O)cc3)C2[C@]1(O)C(C)C (some centres undefined)
inactive: all assays above

Cc1ccccc1CN1C2=NCCN2C(=O)C2=C1CCN(Cc1ccccc1)C2
inactive: all assays above

O=C1NC(Cc2c[nH]c3ccccc23)C(=O)NC1Cc1c[nH]c2ccccc12 (centres undefined)
inactive: all assays above

CC1CC(C(O)C(C)(C)O)OC2CC3(C)C4(C)CCC5C(C)(C)C(=O)CCC5(C)C4CCC3(O)C12O (centres undefined)
inactive: all assays above

CCCOc1ccc(-c2nc(OC)c3ccccc3n2)cc1
inactive: all assays above

C=C1CCC2C(C(C)(C)O)CCC2(C)CC(O)C(=C)CCC1O (centres undefined)
inactive: all assays above
